Screening data as filed in PubChem.
Compounds with a hit are over-represented: about 5.2% of the library has one in this group of screens.
esBAF inh: blocks esBAF chromatin remodeling in mouse ES cells; Bmi1-luciferase knock-in reporter, 24 h; 100% = twice the neutral-well signal; reporter increase, % at 12.5 µM; 2% of 350,000 active; in the data active = activation above about 40%; inconclusive = no clear call, values can overlap the other calls;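 note: 0% = median of the plate's neutral control wells and 100% = double that signal; a rise in the Bmi1 reporter signal indicates esBAF inhibition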
SMARCA2 activ: increases SMARCA2 function in MMTV reporter cells. 1% of 370,000 active. MG213 cells, MMTV-luciferase reporter, dexamethasone, overnight. activation, % at 9.1 µM. AID 652017; in the data active = activation above about 7.8%;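 note: 0% = vehicle wells and 100% = reference activator wells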
NadD inh: NadD (S. aureus) enzyme inhibition. purified NadD enzyme, colorimetric absorbance read-out. inhibition, % at 20 µM. 0.78% of 360,000 active. AID 602399; in the data active = inhibition above about 26%
SKN-1 block: C. elegans SKN-1 inhibition; C. elegans VP596 Pgst-4::GFP/RFP ratio, acrylamide-induced, 24 h; inhibition, % at 21.8 µM; 0.49% of 360,000 active;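 active = interference check ratio from 0.5 to 1.5 plus GFP to RFP signal ratio inhibition reaching or exceeding a fixed threshold, cut at about 30% in these data, passing the limit was not always enough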
Vif inh: HIV Vif inhibition; HEK293T cells, Vif self-association by quenched fluorescence, imaging, 24 h; inhibition, % at 7.49 µM; 0.35% of 340,000 active; in the data active = inhibition above about 50%, passing the limit was not always enough; inconclusive = no clear call, values can overlap the other calls; inactive = below about 31%
GRIN3A LBD mod: modulators (binders) of human NR3A ligand-binding domain; AID 1259313; Tm shift relative to glycine control, % at 25 µM; NR3A LBD differential scanning fluorimetry, Tm shift; 0% = protein alone, 100% = glycine-bound protein; 2.5% of 340,000 active;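 active = melting temperature shift of at least 10% of the positive control shift, at one fixed dose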
The depositor's hits bear a star; u = inconclusive; x = not tested or not shown.

SMILES	esBAF inh	SMARCA2 activ	NadD inh	SKN-1 block	Vif inh	GRIN3A LBD mod
CCOc1cc2nc3c4ccccc4n(C)c3nc2cc1OCC	x	3	-1	7	x	-2
COc1ccc(O)c(-c2cc(C(F)(F)C(F)F)nc(-c3ccccc3)n2)c1	2	2	-8	1	1	-4
Cc1noc(C)c1S(=O)(=O)Nc1cccc2c1O[C@H](CN(C)S(=O)(=O)c1ccc(Cl)cc1)[C@H](C)CN([C@H](C)CO)C2=O	-2	x	x	x	x	x
NC(=O)c1cc2c3ccccc3ccn2c1-c1ccccc1	49*	6	5	10	0	-4
COCC(=O)N1[C@@H](CO)[C@@H](c2ccccc2)[C@@H]1CNC(=O)c1ccccn1	6	x	x	x	x	x
C=CCN1C(=O)/C(=C2/Sc3ccccc3N2CC)SC1=S	-7	-2	5	2	85*	-6
O=S(=O)(c1cccc(NC(=S)N2CCN(c3cccc(Cl)c3)CC2)c1)C(F)F	5	-3	-1	2	-7	26*
Cc1cccc(/C=N/n2c(COc3ccccc3)n[nH]c2=S)c1	4	-2	-1	2	-6	0
CCS(=O)(=O)N1[C@H](C#N)[C@H](c2ccc(C#Cc3ccccc3F)cc2)[C@@H]1CO	20	x	x	x	x	x
Cc1ccc(NC(=O)CS(=O)CC(=O)Nc2ccc3c(c2)OCO3)cc1Cl (centres undefined)	-5	0	-5	-2	-6	30*
C[C@@H]1CN([C@H](C)CO)C(=O)c2cc(NC(=O)CCC(F)(F)F)ccc2O[C@H]1CN(C)S(=O)(=O)c1ccccc1	0	x	x	x	x	x
O=C(COC(=O)c1cc([N+](=O)[O-])ccc1N1CCOCC1)NCCc1ccccc1	-7	-2	-2	2	-1	16*
C[C@H](CO)N1C[C@H](C)[C@@H](CN(C)C(=O)C2CCCCC2)Oc2ncc(-c3ccccc3)cc2C1=O	-5	x	x	x	x	x
O=C(NCCc1ccccc1)c1cccc(NC(=O)C2CCCC2)c1	48*	0	2	0	x	1
CCC(=O)N(C)C[C@@H]1Oc2cc(-c3ccccc3F)ccc2S(=O)(=O)N([C@H](C)CO)C[C@@H]1C	-4	x	x	x	x	x
Cc1ccc(S(=O)(=O)N(C)C[C@H]2Oc3ccc(NC(=O)Nc4ccccc4)cc3CC(=O)N([C@H](C)CO)C[C@@H]2C)cc1	2	x	x	x	x	x
COCc1nc(-c2ccc(-c3ccccc3)nc2OC)no1	66*	6	-8	3	2	-2
C[C@@H]1CN([C@@H](C)CO)C(=O)c2cc(NC(=O)C3CCCCC3)ccc2O[C@@H](C)CCCCO[C@H]1CN(C)S(=O)(=O)c1ccc(F)cc1	-3	x	x	x	x	x
O=[N+]([O-])c1ccc2nc(/C=C/c3ccc(Cl)cc3)[nH]c2c1	47*	0	19	28	-9	2
Cc1ccc(-c2nn3c(C)nnc3c3ccccc23)cc1S(=O)(=O)NCc1ccccc1	3	-1	14	-9	87*	-2
CC(C)NC(=O)N[C@@H]1C=C[C@H](CC(=O)NC2Cc3ccccc3C2)O[C@@H]1CO	-12	x	x	x	x	x
COc1ccc(-c2[nH]ncc2/C=C(/C#N)C(=O)NC2CCCCC2)cc1	-5	-2	5	-16	10	-7
C[C@@]12C(=O)N(Cc3ccc(-c4ccccc4)cc3)CC(=O)N1[C@H](/C=C/c1ccccc1)[C@@H]1C(=O)N(c3ccccc3)C(=O)[C@@H]12	-4	1	0	39*	-3	-9
COc1ccc(C(=O)COc2ccc(F)cc2)c(O)c1	68*	1	-6	3	-2	0
CO[C@@H]1CN(C)C(=O)c2ccc(NC(=O)Nc3cccc(F)c3)cc2OC[C@H](C)N(C(C)=O)C[C@@H]1C	4	x	x	x	x	x
SMILES	esBAF inh	SMARCA2 activ	NadD inh	SKN-1 block	Vif inh	GRIN3A LBD mod
Cc1ccc(NC(=O)COc2ccc(-n3cnnn3)cc2)cc1C	-9	3	-1	-3	2	0
CCOc1cc(S(=O)(=O)Nc2cc(C)cc(C)c2)ccc1Cl	x	-6	-8	12	4	11*
CCOC(=O)C(CC(=O)c1ccccc1)CC(=O)c1ccccc1	57*	4	-8	6	-9	0
C[C@H]1CN([C@@H](C)CO)C(=O)c2cc(C3=CCCC3)cnc2O[C@H]1CN(C)C(=O)c1ccccc1	3	x	x	x	x	x
CN1CCN(C(=O)C[C@@H]2CC[C@H]3[C@@H](COC[C@@H](O)CN3C(=O)C3CC3)O2)CC1	3	x	x	x	x	x
CO[C@H]1CN(C)C(=O)c2cc(NC(C)=O)ccc2OC[C@@H](C)N(CCC(F)(F)F)C[C@H]1C	-2	x	x	x	x	x
Clc1cccc(-c2cc3nc(NCCOc4ccccc4)ccn3n2)c1	57*	-3	7	10	-5	x
O=C(O)c1ccc(NNC(=S)Nc2cc(C(F)(F)F)ccc2Cl)cc1	54*	0	-5	-14	22	2
COc1ccc(C(=O)n2nc(-c3ccccc3)nc2SC)cc1	x	2	-4	-4	-5	17*
C[C@@H]1CN([C@@H](C)CO)C(=O)c2cc(C#CCN(C)C)cnc2O[C@H]1CN(C)C(=O)c1cccc(F)c1	-3	x	x	x	x	x
O=S(=O)(Nc1nc(-c2sccc2Cl)cs1)c1cc(Cl)ccc1Cl	0	x	22	4	-2	14*
CC(=O)Nc1cccc(-c2csc(C(O)c3ccccc3)n2)c1 (centres undefined)	49*	0	-1	8	18	x
O=C(N[C@@H]1CC[C@@H](CCNS(=O)(=O)Cc2ccccc2)O[C@H]1CO)c1cnccn1	3	x	x	x	x	x
C/C(Cn1cnc([N+](=O)[O-])n1)=N\NC(=O)c1ccccc1	44*	3	1	0	13	1
CCOc1ccc(OCC)c(S(=O)(=O)NCc2cccnc2)c1	0	-1	0	-12	9	0
Cc1noc(C)c1S(=O)(=O)Nc1ccc2c(c1)C(=O)N([C@H](C)CO)C[C@@H](C)[C@@H](CN(C)C(=O)Nc1cccc3ccccc13)O2	2	x	x	x	x	x
Cc1cccc(Nc2nc(-c3cccs3)cs2)n1	50*	0	0	36*	-1	-6
Nc1ccc2nc(-c3cc(Cl)c(N)c(Cl)c3)[nH]c2c1	48*	2	15	-15	12	12*
COc1ccc(N=C2NC(=O)/C(=C\C=C\c3ccccc3)S2)cc1	0	3	26*	-2	3	6
COC(=O)c1ccc(NC(=O)c2cccc(OC)c2)cc1	47*	2	0	17	16	-5
CCC(=O)Nc1ccc2c(c1)C(=O)N(C)C[C@H](OC)[C@@H](C)CN(C(=O)CN1CCOCC1)[C@@H](C)CO2	1	x	x	x	x	x
Cc1cccc(C(=O)NCC(=O)NNC(=O)c2ccccc2O)c1	9	0	-1	0	-15	14*
O=C1OCCN1C(=O)[C@H]1[C@H](c2ccc([N+](=O)[O-])cc2)C(c2ccc(F)cc2)=NN1c1ccccc1	-7	-6	10	-9	5	3
